Bioassay records from PubChem.
In the library only some 2.8% were active in any assay of this set; here they are far more common.
CDK5 p35 inh: CDK5/p35 (human) kinase inhibition. Recombinant CDK5/p35, ADP-Glo luminescence, 60 min. inhibition, % at 10 µM. 330,000 tested, 0.01% active. AID 488839;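 active means highest replicate inhibition of at least 50% and at least 75% of replicates reaching 50%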
PglD DTNB: blocks C. jejuni PglD acetyltransferase activity; purified PglD enzyme, DTNB colorimetric CoA detection; inhibition, % at 12.5 µM; 360,000 tested, 0.098% active; AID 602405; in the data active means inhibition above about 16%, passing the limit was not always enough
FGF22 binding: binders of recombinant human FGF22 by thermal shift; Q9HCT0; SYPRO orange fluorescence; percent of sucrose octasulfate shift, DMSO zero; activity (Tm shift, normalised), % at 9.99 µM; 340,000 tested, 1.5% active;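 active means mean Tm shift, scaled 0 neutral to 100 positive control, at about 1.3% or above, every replicate too, limit read from the data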
Target sequence (Q9HCT0 whole entry, looked up): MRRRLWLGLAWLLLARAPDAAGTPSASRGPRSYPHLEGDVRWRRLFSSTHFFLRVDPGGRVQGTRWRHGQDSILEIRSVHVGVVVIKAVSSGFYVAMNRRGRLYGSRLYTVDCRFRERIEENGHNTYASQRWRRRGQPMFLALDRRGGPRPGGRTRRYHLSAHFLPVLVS
dFosB activator: activators of mouse delta FosB homodimer | purified delta FosB, TAMRA-CDK5 oligo fluorescence polarization; percent of positive-control signal above neutral wells | P13346 | activation, % at 25 µM | 340,000 tested, 0.99% active;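 active means mean activation above about 17%, with every replicate also reaching it, limit read from the data, passing the limit was not always enough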
SIRT5 inh: inhibitors of human sirtuin-5 desuccinylase; Purified SirT5, succinyl-peptide AMC, trypsin-coupled fluorescence; inhibition, % at 15 µM; 330,000 tested, 1.1% active; AID 652115; in the data active means inhibition above about 15%
Target sequence (Q9NXA8 whole entry, looked up): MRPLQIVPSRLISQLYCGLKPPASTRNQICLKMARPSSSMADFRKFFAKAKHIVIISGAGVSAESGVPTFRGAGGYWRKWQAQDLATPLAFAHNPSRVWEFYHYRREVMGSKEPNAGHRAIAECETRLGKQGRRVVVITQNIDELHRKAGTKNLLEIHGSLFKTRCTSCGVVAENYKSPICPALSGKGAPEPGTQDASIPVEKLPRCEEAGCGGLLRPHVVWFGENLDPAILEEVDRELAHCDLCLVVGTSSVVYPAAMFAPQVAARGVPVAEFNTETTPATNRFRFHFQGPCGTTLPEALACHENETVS
PvdQ inh: blocks Pseudomonas aeruginosa PvdQ acylase activity. 340,000 tested, 0.063% active. purified PvdQ acylase, fluorescence plate reader. inhibition, % at 10 µM; in the data active means inhibition above about 30%, passing the limit was not always enough
Of the large screens only hits and unclear results are named; the others gave an inactive call.

COc1ccc(CN2CCN(CCc3ccccc3)C(CCO)C2)cc1Cn1cncn1 (stereo not drawn)	FGF22 binding 44
C[C@@H]1CN([C@H](C)CO)C(=O)Cc2cc(NC(=O)C3CCCCC3)ccc2O[C@H]1CN(C)Cc1ccc(Oc2ccccc2)cc1	none (no result: CDK5 p35 inh, dFosB activator, PvdQ inh)
O=C(CSc1ccccc1)NCc1ccccc1	none
Cc1noc(C)c1S(=O)(=O)Nc1ccc2c(c1)C(=O)N([C@@H](C)CO)C[C@@H](C)[C@H](CN(C)Cc1ccc(C(F)(F)F)cc1)OCCCC[C@H](C)O2	none (no result: CDK5 p35 inh, dFosB activator, PvdQ inh)
C[C@H](CO)N1C[C@H](C)[C@@H](CN(C)Cc2ccc(Oc3ccccc3)cc2)Oc2ccc(NC(=O)Nc3ccccc3)cc2C1=O	none (no result: CDK5 p35 inh, dFosB activator, PvdQ inh)
COc1ccc(Cn2c(C)c(C)c(C#N)c2NC(=O)Nc2ccccc2)cc1	none (no result: FGF22 binding, SIRT5 inh)
Cc1ccc(NC(=O)n2ccc(-c3ccc(-n4ccnc4)cc3)n2)cc1	SIRT5 inh 16.8 (no result: PglD DTNB)
CCNc1ccc(C(=O)OCC(=O)N(Cc2ccccc2)C(C)(C)C)cc1[N+](=O)[O-]	FGF22 binding 43.0 (no result: PglD DTNB)
CCOc1nc(N2CCOCC2)nc(C)c1[N+](=O)[O-]	FGF22 binding 44 (no result: PglD DTNB)
COc1ccc(S(=O)(=O)N(C)C[C@H]2OCCCC[C@@H](C)Oc3ccc(NS(=O)(=O)c4ccc(C)cc4)cc3C(=O)N([C@H](C)CO)C[C@@H]2C)cc1	none (no result: CDK5 p35 inh, dFosB activator, PvdQ inh)
CO[C@@H]1CN(C)C(=O)c2cc(NC(=O)Nc3ccccc3)ccc2OC[C@H](C)N(CC2CC2)C[C@@H]1C	none (no result: CDK5 p35 inh, dFosB activator, PvdQ inh)
C[C@H]1CCCCO[C@H](CN(C)C(=O)CCC(F)(F)F)[C@@H](C)CN([C@@H](C)CO)C(=O)c2cc(NS(=O)(=O)c3cccs3)ccc2O1	none (no result: CDK5 p35 inh, dFosB activator, SIRT5 inh, PvdQ inh)
CCCCN(C)Cc1c(C)[nH]c2ccccc2c1=O	FGF22 binding 43 (no result: PglD DTNB)
COc1ccc(-c2sc3ccccc3c2-c2ccc(OCCN(C)C)cc2)cc1	dFosB activator 25 (no result: SIRT5 inh)
OC[C@H]1[C@H](c2ccc(-c3cccnc3)cc2)[C@@H]2CN(Cc3ccccn3)CCCCN12	none (no result: CDK5 p35 inh, FGF22 binding, dFosB activator, PvdQ inh)
Cc1noc(C)c1S(=O)(=O)Nc1ccc2c(c1)C(=O)N([C@@H](C)CO)C[C@@H](C)[C@H](CN(C)S(=O)(=O)c1cn(C)cn1)OCCCC[C@@H](C)O2	FGF22 binding 33.8 (no result: CDK5 p35 inh, dFosB activator, PvdQ inh)
C[C@@H]1CCCCO[C@@H](CN(C)S(=O)(=O)c2ccccc2)[C@@H](C)CN([C@H](C)CO)C(=O)c2cc(NC(=O)CCC(F)(F)F)ccc2O1	FGF22 binding 14.8 (no result: CDK5 p35 inh, dFosB activator, PvdQ inh)
N#CNC(=Nc1cccc(F)c1)SCc1ccccc1	FGF22 binding 44 (no result: PglD DTNB)
C[C@@H]1CN([C@H](C)CO)C(=O)c2c(c3ccccc3n2C)-c2ccccc2CO[C@@H]1CN(C)S(=O)(=O)c1cccc(C#N)c1	none (no result: CDK5 p35 inh, dFosB activator, PvdQ inh)
Cn1cnc(S(=O)(=O)N[C@H]2CC[C@H](CC(=O)Nc3ccccc3)O[C@@H]2CO)c1	none (no result: CDK5 p35 inh, dFosB activator, PvdQ inh)
Cc1cccc(S(=O)(=O)N[C@@H]2CC[C@@H](CCn3cc(-c4ccccn4)nn3)O[C@@H]2CO)c1	none (no result: CDK5 p35 inh, dFosB activator, PvdQ inh)
Cc1ccnc(N2CCC(C(=O)NNC(=O)c3ccccc3)CC2)n1	none
Cc1cc(C)cc(OCC(=O)Nc2ccc3c(c2)OCCO3)c1	FGF22 binding 43 (no result: PglD DTNB)
N#C[C@H]1[C@@H](c2ccccc2-c2ccccc2)[C@@H](CO)N1c1ncc(-c2ccccc2)s1	SIRT5 inh 24.0 (no result: CDK5 p35 inh, PglD DTNB, dFosB activator, PvdQ inh)
CC(C)S(=O)(=O)c1ccc(C(=O)Nc2ccc(F)cc2F)cn1	FGF22 binding 43 (no result: PglD DTNB)
O=C(NCc1ccncc1)c1ccc(Cl)c(S(=O)(=O)N2CCCCC2)c1	SIRT5 inh 18 (no result: PglD DTNB)
COc1cc(/C=N/N=C(N)N)ccc1OCc1ccccc1Cl	dFosB activator 24.1 (no result: PglD DTNB)
O=C(N/N=C/c1ccc(F)cc1)c1ccccc1	none (no result: PglD DTNB)
CC(=O)Nc1ccc(S(=O)(=O)N2CCCC2C(=O)Nc2ccc(F)cc2)cc1 (stereo not drawn)	none
CC1=C(C(=O)OC(C)C)C(c2ccc(Cl)cc2)n2c(sc(=Cc3ccc(OCC(=O)O)cc3)c2=O)=N1 (stereo not drawn)	FGF22 binding 4.2 (no result: CDK5 p35 inh, dFosB activator, SIRT5 inh, PvdQ inh)
Cc1ccc(-c2ccc(C3[C@H]4CNC[C@@H]3N4S(=O)(=O)c3cn(C)cn3)cc2)cc1 (stereo partly drawn)	none (no result: CDK5 p35 inh, PglD DTNB, FGF22 binding, dFosB activator, PvdQ inh)
Cc1ccccc1NC(=O)/C=C1\SC(=O)NC1=O	FGF22 binding 44 (no result: PglD DTNB)
C=CC[C@@H](CC(=O)OC(C)(C)C)C(=O)OC[C@H]1CCCN1C(=O)[C@@H](CC=C)CC(=O)N[C@H](CO)Cc1ccccc1	none
COc1ccc(C)cc1NS(=O)(=O)c1cn(C)nc1C	FGF22 binding 43 (no result: PglD DTNB)
Cc1cc(S(=O)(=O)Nc2ccc(C(=O)NCC3CCCO3)cc2)ccc1F (stereo not drawn)	none (no result: CDK5 p35 inh, dFosB activator, SIRT5 inh, PvdQ inh)
O=C1OCCOC2CCCc3oc(C4=CCCCC4)c1c32 (stereo not drawn)	SIRT5 inh 33 (no result: CDK5 p35 inh, PglD DTNB, dFosB activator, PvdQ inh)
O=C(Cc1ccc(F)cc1)NCC1CCCO1 (stereo not drawn)	FGF22 binding 43
CC(C)NC(=O)N(C)C[C@@H]1Oc2c(NC(=O)C3CCOCC3)cccc2C(=O)N([C@H](C)CO)C[C@@H]1C	none (no result: CDK5 p35 inh, dFosB activator, PvdQ inh)
COc1ccc(CCn2nnc(-c3ccc(NC(C)=O)c(Cl)c3)n2)cc1	dFosB activator 33 (no result: FGF22 binding, SIRT5 inh)
